Results filed as inconclusive are left out. Activity calls are given as the source filed them. Unless noted, the call rests on the fitted dose curve; in most records, active means well fitted curve in the direction sought with a large enough effect in the repeat runs; inconclusive means weak or mixed curves; inactive means no such curve, though single readings can be large; an effect the other way counts as inactive or inconclusive.

In experiment [1] the target is Peroxisome proliferator-activated receptor gamma (Homo sapiens) (UniProt P37231). Nature of the experiment: qHTS assay to identify small molecule antagonists of the peroxisome proliferator-activated receptor gamma (PPARg) signaling pathway (AID 743191; calls by dose curve; further: series mostly up to about 63 µM; nearly all actives have a fitted effect of over 30% in size). Summed up: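 GeneBLAzer PPARg UAS-bla HEK293H cells carrying a UAS-driven beta-lactamase reporter were plated at 3000 cells/well, preincubated 5 h at 37C, then given compound for 17 h at 37C; LiveBLAzer B/G FRET substrate was read after 1 h at room temperature.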
A general note: Quantitative high-throughput screening tests each substance at several concentrations.

A short description of experiment [2]: qHTS assay to identify small molecule antagonists of the peroxisome proliferator-activated receptor gamma (PPARg) signaling pathway - cell viability counter screen (AID 743194). Further: nearly all actives have a fitted effect of over 55% in size. Further: potency means the concentration at half of the fitted maximal effect. The following applies: Potency: co-treated with 50 nM rosiglitazone. The method, boiled down:
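PPARg-UAS-bla HEK293H cells were plated, rested 5 h at 37 C, then treated with compounds plus rosiglitazone (50 nM final) for 17 h at 37 C; viability was then read by CellTiter-Glo luminescence after 30 min at room temperature.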

Experiment [3] in a line: qHTS assay for small molecule agonists of the antioxidant response element (ARE) signaling pathway - cell viability counter screen (AID 743203; calls by dose curve; further: nearly all actives have a fitted effect of over 55% in size; further: potency means the concentration at half of the fitted maximal effect). The method, boiled down:
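Viability counter screen: stably transfected ARE-bla HepG2 line, 16 hrs compound exposure at 37C/5% CO2, ATP-based CellTiter-Glo luminescence measured in the reporter wells.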

The nature of experiment [4]: qHTS assay for small molecule activators of the heat shock response signaling pathway - cell viability counter screen (AID 743209). Further: nearly all actives have a fitted effect of over 50% in size. Summed up: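 Viability of HSE-bla HeLa cells is measured with CellTiter-Glo in the wells already used for the reporter read. Compound exposure lasts 5 h at 37 C, and luminescence is read after 30 min at room temperature.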
Experiment [5] can be described thus: qHTS assay for small molecule activators of the heat shock response signaling pathway (AID 743210; active means well fitted activation curve with a large enough effect in the signal ratio in the repeat runs, with a control signal flat, not every such curve was filed as active; the % refers to the signal ratio; further: series mostly up to about 63 µM). Summed up:
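Heat shock element–beta-lactamase HeLa reporter cells; qHTS with compounds for 5 h at 37 C; detection by FRET substrate fluorescence after 2.5 h at RT.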

The nature of experiment [6]: qHTS assay to identify small molecule agonists of the peroxisome proliferator-activated receptor delta (PPARd) signaling pathway - cell viability counter screen (AID 743211). Further: nearly all actives have a fitted effect of over 55% in size. Further: potency means the concentration at half of the fitted maximal effect. Summed up:
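PPARd-bla HEK293H cells (3000/well) were pre-incubated 5 h at 37 C, then exposed to compound for 17 h at 37 C. After 2 h with LiveBLAzer substrate, CellTiter-Glo was added to the same wells; luminescence read after 30 min at room temperature.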

Experiment [7] addresses Peroxisome proliferator-activated receptor delta (Homo sapiens) (UniProt Q03181). The experiment can be described thus: qHTS assay to identify small molecule agonists of the peroxisome proliferator-activated receptor delta (PPARd) signaling pathway (AID 743212; calls by dose curve). The method, boiled down: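 Beta-lactamase reporter read by fluorescence (LiveBLAzer B/G FRET, 2 h, room temperature). Test agents, in DMSO, incubated at 37 C with PPARd-bla HEK293H cells.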

Experiment [8] in a line: qHTS assay to identify small molecule antagonists of the peroxisome proliferator-activated receptor delta (PPARd) signaling pathway - cell viability counter screen (AID 743213). Further: nearly all actives have a fitted effect of over 50% in size. Further: potency means the concentration at half of the fitted maximal effect. The method, boiled down:
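Luminescence from CellTiter-Glo, added after the bla read and incubated 30 min at room temperature, gives viability of HEK293H PPARd-bla cells exposed to compounds for 17 h at 37 C with 300 nM L165041.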

Experiment [9] concerns the target Peroxisome proliferator-activated receptor delta (Homo sapiens) (UniProt Q03181). The experiment can be described thus: qHTS assay to identify small molecule antagonists of the peroxisome proliferator-activated receptor delta (PPARd) signaling pathway (AID 743215; active means well fitted inhibition curve with a large enough effect in the signal ratio in the repeat runs, not every such curve was filed as active; the % refers to the signal ratio;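 further: cells stimulated with agonist L165041 at 300 nM final during compound exposure; series mostly up to about 62 µM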). The method, boiled down: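 Plated HEK293H PPARd-bla cells rested 5 h at 37 C and 5% CO2. Compound, then agonist L165041 at 300 nM final, was added; 17 h at 37 C followed. Substrate loading, 2 h room temperature, fluorescence measured.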

The target of experiment [10] is Bile acid receptor (Homo sapiens) (UniProt Q96RI1). Nature of the experiment: qHTS assay to identify small molecule antagonists of the farnesoid-X-receptor (FXR) signaling pathway (AID 743217; active means well fitted inhibition curve with a large enough effect in the signal ratio in the repeat runs, not every such curve was filed as active; the % refers to the signal ratio). The method, boiled down: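 Screen of the Tox21 10K library in quantitative HTS format using FXR-UAS-bla HEK 293T reporter cells. Agonist chenodeoxycholic acid, 50 uM final, added with compounds; 16 h incubation at 37 °C; beta-lactamase FRET fluorescence measured.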

Experiment [11] has the same target. The experiment can be described thus: qHTS assay to identify small molecule agonists of the farnesoid-X-receptor (FXR) signaling pathway (AID 743220; active means well fitted activation curve with a large enough effect in the signal ratio in the repeat runs, not every such curve was filed as active; the % refers to the signal ratio). The method, boiled down:
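FXR-UAS-bla HEK 293T cells carrying a UAS-driven beta-lactamase reporter were plated for 5 h at 37C/5% CO2, then exposed to DMSO-dissolved Tox21 10K compounds for 16 h at 37C. A LiveBLAzer B/G FRET substrate was loaded for 2 h at room temperature before fluorescence reading.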

A short description of experiment [12]: qHTS assay to identify small molecule antagonists of the farnesoid-X-receptor (FXR) signaling pathway - cell viability counter screen (AID 743221; active means well fitted cell-killing curve with a large enough effect in the repeat runs, not every such curve was filed as active; further: nearly all actives have a fitted effect of over 50% in size; further: potency means the concentration at half of the fitted maximal effect). The method, boiled down:
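GeneBLAzer FXR-UAS-bla HEK 293T cells, compound plus chenodeoxycholic acid (50 uM final), 16 h at 37 C. CellTiter-Glo added to the same wells after the beta-lactamase read; luminescence read after 30 min at room temperature as viability.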

Experiment [13] deals with Vitamin D3 receptor (Homo sapiens) (UniProt P11473). Nature of the experiment: qHTS assay to identify small molecule agonists of the vitamin D receptor (VDR) signaling pathway (AID 743222; calls by dose curve). Summed up:
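Fluorescence from cleaved LiveBLAzer B/G FRET substrate served as readout. VDR-bla cells had been treated 16 h at 37C with test compounds in DMSO, following a 4 h settling period, and substrate was loaded for 2 h at RT.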

The nature of experiment [14]: qHTS assay to identify aromatase inhibitors - cell viability counter screen (AID 743084).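 Further: cells stimulated with testosterone during compound exposure; nearly all actives have a fitted effect of over 55% in size.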
Experiment [15] deals with Peroxisome proliferator-activated receptor gamma (Homo sapiens) (UniProt P37231). The experiment can be described thus: qHTS assay to identify small molecule agonists of the peroxisome proliferator-activated receptor gamma (PPARg) signaling pathway (AID 743094; active means well fitted activation curve with a large enough effect in the signal ratio in the repeat runs, not every such curve was filed as active; the % refers to the signal ratio). Summed up:
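Reporter activation was scored by fluorescence of cleaved LiveBLAzer B/G substrate (1 h, room temperature) in PPARg-bla HEK293H cells previously treated 17 h at 37C with DMSO-dissolved compounds.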

Experiment [16] in a line: qHTS assay to identify small molecule agonists of the farnesoid-X-receptor (FXR) signaling pathway - cell viability counter screen (AID 743218). Further: nearly all actives have a fitted effect of over 45% in size. Further: potency means the concentration at half of the fitted maximal effect. Summed up: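 Viability of FXR-bla HEK 293T cells is measured by ATP-based CellTiter-Glo luminescence following 16 h compound treatment at 37 C and a prior 2 h room-temperature beta-lactamase substrate step.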
For experiment [17], the target named is Aryl hydrocarbon receptor (Homo sapiens) (UniProt P35869). Nature of the experiment: qHTS assay to identify small molecule that activate the aryl hydrocarbon receptor (AhR) signaling pathway (AID 743085).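 Further: HG2L7.5c1 human HepG2 liver cells with stably integrated DRE-driven firefly reporter; series mostly up to about 70 µM; nearly all actives have a fitted effect of over 15% in size.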 The method, boiled down: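 HepG2 cells stably carrying a 20-DRE firefly luciferase reporter (HG2L7.5c1) treated with compound for 24 hr at 37C. Luciferase read by ONE-Glo luminescence, with CellTiter-Fluor viability read first.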

Experiment [18] can be described thus: qHTS assay to identify small molecule that activate the aryl hydrocarbon receptor (AhR) signaling pathway - cell viability counter screen (AID 743086). Further: nearly all actives have a fitted effect of over 45% in size. Further: potency means the concentration at half of the fitted maximal effect. The method, boiled down: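 HepG2-AhR-luc (HG2L7.5c1) cells, 4000/well, were preincubated 5 h at 37C, exposed to compound in qHTS format for 24 hr at 37C, then given CellTiter-Fluor for 30 min; viability was read as fluorescence in the reporter wells.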

The target in experiment [19] is Vitamin D3 receptor (Homo sapiens) (UniProt P11473). Nature of the experiment: qHTS assay to identify small molecule antagonists of the vitamin D receptor (VDR) signaling pathway (AID 743223; active means well fitted inhibition curve with a large enough effect in the signal ratio in the repeat runs, not every such curve was filed as active; the % refers to the signal ratio). The method, boiled down:
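VDR-bla cells were treated with compound plus 3 nM final 1alpha,25-dihydroxyvitamin D3 for 16 h at 37C. Beta-lactamase reporter read by B/G FRET substrate fluorescence after 2 h at room temperature. qHTS format.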

Experiment [20] is described as follows: qHTS assay for small molecule agonists of the antioxidant response element (ARE) signaling pathway (AID 743202; active means well fitted activation curve with a large enough effect in the signal ratio in the repeat runs, not every such curve was filed as active; the % refers to the signal ratio; further: potency means the concentration at half of the fitted maximal effect). Summed up: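 Following a 16 h, 37 C exposure of reporter HepG2 cells (ARE-driven beta-lactamase, 2,000 cells/well) to compounds, FRET substrate was applied for 2 h at room temperature and fluorescence intensity recorded.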

Vitamin D3 receptor (Homo sapiens), sequence (P11473 whole entry, looked up): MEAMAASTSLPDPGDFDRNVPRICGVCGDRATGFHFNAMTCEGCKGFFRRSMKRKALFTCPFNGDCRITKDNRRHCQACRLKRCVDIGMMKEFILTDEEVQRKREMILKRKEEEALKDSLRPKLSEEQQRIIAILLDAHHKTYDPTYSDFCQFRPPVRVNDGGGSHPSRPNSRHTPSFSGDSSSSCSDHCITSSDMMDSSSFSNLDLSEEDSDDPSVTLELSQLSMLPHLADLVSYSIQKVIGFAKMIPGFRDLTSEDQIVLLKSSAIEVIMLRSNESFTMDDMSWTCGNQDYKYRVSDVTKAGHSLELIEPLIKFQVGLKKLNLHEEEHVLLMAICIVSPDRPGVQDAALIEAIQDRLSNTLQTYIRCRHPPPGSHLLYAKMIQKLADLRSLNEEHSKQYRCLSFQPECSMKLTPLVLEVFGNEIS
Peroxisome proliferator-activated receptor delta (Homo sapiens), sequence (Q03181 whole entry, looked up): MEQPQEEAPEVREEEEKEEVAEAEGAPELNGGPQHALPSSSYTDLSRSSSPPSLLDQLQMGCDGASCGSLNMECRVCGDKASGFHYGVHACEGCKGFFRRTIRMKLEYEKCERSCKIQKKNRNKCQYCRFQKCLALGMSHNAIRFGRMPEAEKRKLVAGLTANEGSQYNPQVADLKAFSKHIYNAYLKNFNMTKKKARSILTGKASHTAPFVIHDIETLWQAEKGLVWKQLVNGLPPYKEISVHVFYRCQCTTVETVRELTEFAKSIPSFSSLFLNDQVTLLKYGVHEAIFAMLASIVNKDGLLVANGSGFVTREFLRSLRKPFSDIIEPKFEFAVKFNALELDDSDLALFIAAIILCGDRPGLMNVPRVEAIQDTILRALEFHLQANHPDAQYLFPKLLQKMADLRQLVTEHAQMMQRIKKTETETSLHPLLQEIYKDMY
Aryl hydrocarbon receptor (Homo sapiens), sequence (P35869 whole entry, looked up): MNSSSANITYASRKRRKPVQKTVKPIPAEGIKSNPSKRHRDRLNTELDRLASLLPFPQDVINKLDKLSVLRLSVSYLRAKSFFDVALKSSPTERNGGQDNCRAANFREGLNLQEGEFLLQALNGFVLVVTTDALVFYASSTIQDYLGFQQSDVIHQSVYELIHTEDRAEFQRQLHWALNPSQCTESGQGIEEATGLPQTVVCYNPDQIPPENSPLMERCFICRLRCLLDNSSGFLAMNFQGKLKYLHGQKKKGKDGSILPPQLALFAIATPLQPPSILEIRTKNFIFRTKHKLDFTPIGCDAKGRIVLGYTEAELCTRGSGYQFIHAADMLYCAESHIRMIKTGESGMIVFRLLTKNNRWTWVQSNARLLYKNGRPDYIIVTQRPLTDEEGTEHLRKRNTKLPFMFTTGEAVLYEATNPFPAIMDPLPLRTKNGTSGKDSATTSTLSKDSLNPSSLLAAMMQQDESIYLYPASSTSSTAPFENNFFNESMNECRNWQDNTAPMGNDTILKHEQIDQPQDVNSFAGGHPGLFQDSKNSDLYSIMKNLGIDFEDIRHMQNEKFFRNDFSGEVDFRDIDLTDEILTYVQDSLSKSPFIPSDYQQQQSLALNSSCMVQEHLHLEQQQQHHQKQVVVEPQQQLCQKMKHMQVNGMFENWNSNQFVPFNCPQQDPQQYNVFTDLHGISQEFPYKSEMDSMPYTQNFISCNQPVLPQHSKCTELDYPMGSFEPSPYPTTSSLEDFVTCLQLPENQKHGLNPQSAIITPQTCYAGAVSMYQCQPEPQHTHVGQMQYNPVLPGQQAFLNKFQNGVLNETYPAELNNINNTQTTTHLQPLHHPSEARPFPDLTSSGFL
Bile acid receptor (Homo sapiens), sequence (Q96RI1 whole entry, looked up): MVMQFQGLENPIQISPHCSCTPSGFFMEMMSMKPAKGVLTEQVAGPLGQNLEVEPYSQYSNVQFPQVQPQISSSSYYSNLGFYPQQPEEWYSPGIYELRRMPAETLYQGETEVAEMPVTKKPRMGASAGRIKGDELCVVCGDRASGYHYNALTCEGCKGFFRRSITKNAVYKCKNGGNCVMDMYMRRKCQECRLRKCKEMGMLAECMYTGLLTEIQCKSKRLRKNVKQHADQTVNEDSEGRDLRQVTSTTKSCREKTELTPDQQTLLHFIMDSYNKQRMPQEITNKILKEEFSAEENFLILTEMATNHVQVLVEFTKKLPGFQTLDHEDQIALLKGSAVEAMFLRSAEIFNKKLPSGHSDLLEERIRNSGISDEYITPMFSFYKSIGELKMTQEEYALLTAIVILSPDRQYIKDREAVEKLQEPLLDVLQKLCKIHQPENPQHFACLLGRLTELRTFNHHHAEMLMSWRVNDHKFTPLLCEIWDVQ
Peroxisome proliferator-activated receptor gamma (Homo sapiens), sequence (P37231 whole entry, looked up): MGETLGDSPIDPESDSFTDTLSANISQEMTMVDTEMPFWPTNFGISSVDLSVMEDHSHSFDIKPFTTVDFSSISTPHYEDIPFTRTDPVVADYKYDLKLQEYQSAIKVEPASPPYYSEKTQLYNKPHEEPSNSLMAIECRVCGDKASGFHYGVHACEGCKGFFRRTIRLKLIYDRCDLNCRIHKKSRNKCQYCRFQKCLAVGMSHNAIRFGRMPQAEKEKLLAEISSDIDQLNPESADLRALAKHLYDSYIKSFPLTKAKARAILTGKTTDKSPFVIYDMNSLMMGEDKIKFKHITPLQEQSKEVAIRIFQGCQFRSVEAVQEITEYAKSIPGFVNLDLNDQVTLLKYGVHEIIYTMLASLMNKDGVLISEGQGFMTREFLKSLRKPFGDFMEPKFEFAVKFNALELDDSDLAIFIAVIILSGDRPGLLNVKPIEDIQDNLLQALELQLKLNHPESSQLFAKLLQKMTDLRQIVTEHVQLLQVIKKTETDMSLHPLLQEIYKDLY

For `ClCc1cccc(Cl)c1`, the Potency entry in experiment [1], in experiment [2], in experiment [3], in experiment [4], in experiment [6] and in [8] was “inactive” throughout. Further, the Potency result in [9], in experiment [10] and in experiment [12] was “inactive” each time. The outcome in experiment [5], in experiment [7], in experiment [11] and in experiment [13] was inactive.
`CCCCN(N=O)C(=N)N[N+](=O)[O-]`: the Potency result in experiment [14], in experiment [15], in experiment [2], in [3], in experiment [6] and in [8] was “inactive” in each case. Also, the Potency entry in experiment [9], in experiment [16] and in [12] was “inactive” throughout. Also, the outcome in experiment [7] and in experiment [13] was inactive.
On to `CCC(C)(NC(=O)c1cc(Cl)c(C)c(Cl)c1)C(=O)CCl` (stereo not drawn), for which the Potency was 39.1 µM (active) in experiment [2], 21.8 µM (active) in experiment [3], 49.3 µM (active) in experiment [6] and 55.3 µM (active) in experiment [12].
With `O=S(=O)(O)C(F)(F)C(F)(F)C(F)(F)C(F)(F)F`, the Potency entry in experiment [17], in experiment [15], in experiment [3] and in experiment [6] was “inactive” each time. Moreover, in [5], the call was inactive.
Consider `CN1C[C@H](CNC(=O)OCc2ccccc2)C[C@@H]2c3cccc4c3c(cn4C)C[C@H]21`, for which the Potency was 29.8 µM (active) in [18]; 26.6 µM (active) in experiment [2]; 33.5 µM (active) in [3]; 26.6 µM (active) in experiment [6]; 13.3 µM (active) in [8]; 13.3 µM (active) in experiment [16]. Further, the Potency entry in [1] and in [4] was “inactive” throughout. In addition, in experiment [5], the outcome was inactive.
For `CCCCc1c(C)nc(NCC)nc1OS(=O)(=O)N(C)C`, the Potency result in [2], in experiment [3], in experiment [4], in [6], in experiment [8] and in experiment [9] was “inactive” throughout. Moreover, the Potency result in experiment [12] was “inactive”. In addition, the molecule was called inactive in experiment [5], in experiment [7] and in experiment [13].
Turning to `Cl/C=C\C[N+]12CN3CN(CN(C3)C1)C2`, the Potency entry in experiment [17], in [3], in experiment [4], in experiment [6], in experiment [8] and in [10] was “inactive” each time. Also, the Potency entry in experiment [16] and in experiment [12] was “inactive” in each case. The molecule was classed as inactive in [5], in [11], in experiment [13] and in experiment [19].
For `C=CC(=O)OCC(C)O` (stereo not drawn), the Potency entry in experiment [17], in experiment [18], in [1], in experiment [2], in experiment [3] and in experiment [4] was “inactive” throughout. For the same molecule, the Potency result in experiment [6], in experiment [10] and in experiment [12] was “inactive” throughout. Moreover, the Potency in experiment [20] is 8.91 µM (active). In addition, the result in experiment [5], in [11] and in [13] was inactive.
Consider `O=C(O)C(F)(F)C(F)(F)C(F)(F)C(F)(F)C(F)(F)C(F)(F)C(F)(F)C(F)(F)C(F)(F)F`, for which the Potency entry in experiment [18], in experiment [15], in experiment [2], in experiment [3], in [4] and in [8] was “inactive” throughout. In addition, the Potency entry in experiment [9], in [16] and in experiment [12] was “inactive” throughout. For the same molecule, the molecule was called inactive in experiment [5] and in experiment [7].
With `COC1=CC(=O)O[C@@H](CCc2ccccc2)C1`, the Potency result in experiment [17], in experiment [2], in experiment [3], in [4], in experiment [6] and in experiment [8] was “inactive” each time. Besides, the Potency entry in experiment [9], in experiment [16] and in [12] was “inactive” in each case. Moreover, the molecule was called inactive in experiment [5], in [7] and in [13].
`C=C(C#N)CCC#N`: the Potency entry in experiment [17], in experiment [15], in experiment [1], in experiment [2], in [3] and in experiment [4] was “inactive” throughout. The Potency entry in experiment [6], in experiment [16] and in experiment [12] was “inactive” throughout. Further, the molecule was called inactive in experiment [5] and in experiment [13].
On to `C=CCN1CC[C@]23c4c5ccc(O)c4O[C@H]2C(=O)CC[C@@]3(O)[C@H]1C5`, for which the Potency result in [14], in experiment [2], in experiment [20], in experiment [3], in experiment [4] and in experiment [6] was “inactive” each time. For the same molecule, the Potency entry in experiment [8], in [10], in experiment [16] and in experiment [12] was “inactive” throughout. In addition, the molecule was called inactive in experiment [5], in experiment [11] and in [13].
As to `O=[Se]=O`, the Potency entry in experiment [14], in experiment [1], in experiment [3], in experiment [4], in experiment [6] and in experiment [8] was “inactive” in each case. In addition, the Potency entry in experiment [10], in experiment [16] and in [12] was “inactive” throughout. Besides, the Potency in [20] was 8.58 µM (active). Besides, the molecule was called inactive in experiment [5], in experiment [11], in experiment [13] and in [19].

The values are drawn from PubChem BioAssay (Tox21).
